# Measurements taken from PubChem BioAssay (EPA / NIEHS).
# Results filed as inconclusive are left out. The source made the active and inactive calls. The calls were made as follows: active = hit-call score of the fitted dose curve at least 0.9, where 1 is the maximum; inconclusive = response in the unintended direction; inactive = score below 0.9.
# Experiment: ACEA_ER_80hr: ACEA Biosciences xCELLigence Real-Time Cell Analysis on Estrogen Receptor Agonism for Proliferation (AID 2282667)
# Details: T47D proliferation, impedance (xCELLigence), 80 h
# Experimental: ACEA_ER is a cell-based, single-readout assay that uses T47D, a human breast cell line, with measurements taken at 80 hours after chemical dosing in a 96-well plate, although TO2 (mc0.srcf) used a 384-well plate. Differences in plate size can be ignored given data normalization.ACEA_ER_80hr is one of two assay component(s) measured or calculated from the ACEA_ER assay. It is designed to make measurements of real-time cell-growth kinetics, a form of growth reporter, as detected with electrical impedance signals by Real-Time Cell Electrode Sensor (RT-CES) technology.Data from the assay component ACEA_ER_80hr was analyzed into 1 assay endpoint. This assay endpoint, ACEA_ER_80hr_Positive, was analyzed in the positive analysis fitting direction relative to DMSO as the negative control and baseline of activity. Using a type of growth reporter, measures of the cells for gain-of-signal activity can be used to understand the signaling at the pathway-level as they relate to the gene ESR1. Furthermore, this assay endpoint can be referred to as a primary readout, because this assay has produced multiple assay endpoints where this one serves a signaling function. To generalize the intended target to other relatable targets, this assay endpoint is annotated to the nuclear receptor intended target family, where the subfamily is steroidal.
# The xCELLigence system Multi-E-Plate stations were used to measure the time-dependent response to chemicals. Each compound was tested in an eight-point, 1:4 serial dilution series starting at a maximum final concentration of 100 uM. A maximum starting concentration of 0.5% DMSO was present in the 100 uM chemical samples and was diluted along with the test article dilution series. The screen was performed in biological duplicate using two separate, 96-well, E-Plates 96 for each dilution series (n = 2). Positive controls (MG132 and E2) and a negative control (assay media) were tested in quadruplicate on each testing plate. […] Reference compounds were tested with 8 concentrations with 1:5 serial dilutions. All screening was carried out by ACEA Biosciences, Inc. (San Diego, CA). T-47D cells purchased from ATCC were maintained in RPMI1640 media supplemented with 10% characterized fetal bovine serum (FBS). […] Cells were then detached and seeded in E-Plates 96 in assay medium. After overnight monitoring of growth once every hour, compounds were added to […] cells and remained in the medium until the end of the experiment. Cellular responses were then recorded once every 5 min for the first 5 h, and once every hour for an additional 100 h.
Compound,outcome,AC50
CC(=O)OC/C=C(\C)CCC=C(C)C,inactive,–
Cc1nc(C)nc(N2C[C@@H](C)N(c3ccnc([C@@H](C)O)n3)[C@@H](C)C2)n1,inactive,–
CC(CO)OC(C)CO (stereo not given) (tested in a mixture with another compound),inactive,–
Cc1ccc(Cl)cc1,inactive,–
O=C(N[C@@H](Cc1ccccc1)[C@@H](O)C(=O)N1C[C@@H](O)[C@@H](O)C1)c1cc2cc(Cl)ccc2[nH]1,inactive,–
COC(=O)c1ccc(O)cc1,inactive,–
CCCCCCCCCCO,–,19.8 µM (active)
Cc1cccc([N+](=O)[O-])c1C,inactive,–
CCCc1cc(=O)[nH]c(=S)[nH]1,–,0.747 µM (active)
O=C(O)Cc1ccccc1Nc1c(Cl)cccc1Cl,–,50 µM (active)
Oc1ccc2c(c1)OC[C@@H](N1CCC(O)(c3ccc(F)cc3)CC1)[C@H]2O,inactive,–
CCOc1ccc2c(c1)C(C)=CC(C)(C)N2,inactive,–
CC(C)c1ccc(C(=O)N=C(N)N)cc1S(C)(=O)=O,inactive,–
Cc1ccc(C(C)C)c(O)c1,inactive,–
COc1ccc2c(c1)c(CC(=O)O)c(C)n2C(=O)c1ccc(Cl)cc1,inactive,–
NCC1(Cc2noc(=O)[nH]2)CCCCC1,inactive,–
Cc1cccc(Nc2cc(Cl)nc(SCC(=O)O)n2)c1C,inactive,–
CCNc1cccc(C)c1,inactive,–
CCCCN(CCCC)CCCC,inactive,–
CC1(C)CC(N=C=O)CC(C)(CN=C=O)C1 (stereo not given),inactive,–

Compound,outcome,AC50
Nc1nc(N)c2nc(CNc3ccc(C(=O)N[C@@H](CCC(=O)O)C(=O)O)cc3)cnc2n1,inactive,–
O=C(O)CCCCC(=O)O,inactive,–
Nc1ccccc1N,inactive,–
CCOC(=O)CCC(=O)OCC,inactive,–
COc1cccc2c1C(=O)c1c(O)c3c(c(O)c1C2=O)C[C@@](O)(C(=O)CO)C[C@@H]3O[C@H]1C[C@H](N)[C@H](O)[C@H](C)O1,inactive,–
Cc1ccc(N(C)C)cc1,inactive,–
CCCCc1ccc2c(n1)[C@@H](c1ccc(OC)cc1C[C@H](C)C(=O)O)[C@H](C(=O)O)[C@H]2c1ccc2c(c1)OCO2,inactive,–
Clc1cc(Cl)c(Cl)cc1Cl,inactive,–
CC(=O)Oc1ccccc1C(=O)O,inactive,–
CNCc1cc(F)ccc1Oc1ccc(Cl)c(Cl)c1,inactive,–
CN[C@H]1CC[C@@H](c2ccc(Cl)c(Cl)c2)c2ccc(S(N)(=O)=O)cc21,inactive,–
CCCCCCCCCCCC(=O)OC,inactive,–
COc1ccc(S(=O)(=O)N2C(=O)[C@@](c3ccccc3OC)(N3C[C@H](O)C[C@H]3C(=O)N(C)C)c3cc(Cl)ccc32)c(OC)c1,inactive,–
CCCCCC(=O)O,inactive,–
Nc1ccc2c(c1)C(=O)c1ccccc1C2=O,inactive,–
CCCCCCCCCCC,inactive,–
COCCOCCOC,inactive,–
C[C@]12C=CC(=O)C=C1CC[C@@H]1[C@@H]2C(=O)C[C@@]2(C)[C@H]1CC[C@]2(O)C(=O)CO,–,14.8 µM (active)
CCCCCCCCCCCCCCCCCC(=O)O,–,2.04 µM (active)
Cc1ccc(C)c(O)c1C,inactive,–
